This note sets out measurements from PubChem BioAssay (NCI).

The structures appear in SMILES notation. The panel holds about 83,000 compounds, 20% with a hit somewhere; the sample as a whole holds those more often.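 Assay: single dose, 48 h. Readout: percent growth (0 = no net growth; negative = cell death). Active: <10.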 Activity calls are given as the source filed them.

One assay concerns HS 578T breast. Put plainly: NCI-60 one-dose screen, 48 h (100 = growth as untreated, 0 = no growth, -100 = all killed). The note with it: 10 µM unless noted.
Consider `Cn1ccnc1C(=O)/C=C/c1ccc(NC(=O)Nc2ccc(Cl)cc2)cc1`, for which the growth is 77% (inactive).
For the molecule `C#Cc1nc(C2=C(C)/C(=N/OCc3ccccc3)CC2)cs1`, the growth was 70.9% (inactive).
Still for that read-out and setting: to `COc1ccc(-n2c(SCC(=O)Nc3ccc(-c4nc5ccccc5[nH]4)cc3)nc3ccccc3c2=O)cc1` belongs 28.7% (inactive); to `COc1cc(OC)c(S(=O)(=O)NNC(=O)c2ccncc2)cc1C(=O)/C=C/c1ccc(C)cc1`, 80.5% (inactive); to `COC(=O)C(C)NS(=O)(=O)/N=C1\NC(=O)NC1=C(Cl)Cl` (stereo unspecified), 107% (inactive).
Turning to `COc1ccc(C(=O)/C=C/c2ccc(Oc3nc(NCCO)nc(N4CCOCC4)n3)c(OC)c2)cc1`, the growth is 78.1% (inactive).
For `NS(=O)(=O)c1cccc(Nc2nc(SCC(=O)c3ccc(Br)cc3)nc3ccccc23)c1`, the growth is 59.6% (inactive).
Regarding `O=C(N/N=C/c1ccc([N+](=O)[O-])o1)c1[nH]c2ccc(Br)cc2c1-c1ccccc1`, the growth is 8.44% (active).
As for `O=C(N/N=C/c1cccs1)c1[nH]c2ccc(Br)cc2c1-c1ccccc1`, the growth was 27.2% (inactive).
The same measure, in the same setting: to `Cc1sc2c(c1C)c(=O)nc1c(-c3nc(-c4ccc(F)cc4)no3)n[nH]n12` belongs 105% (inactive); to `N#Cc1nc(-c2ccccc2)oc1N1CC[C@@H](CO)C1`, 111% (inactive); to `Cn1ccnc1C(=O)/C=C/c1ccc(NC(=O)Nc2ccc(F)cc2)cc1`, 17.6% (inactive).
On the same count and under the same terms, then `COc1ccc(NC2=C(Cl)C(=O)C(C)=C(C)C2=O)cc1OC`, with 91.2% (inactive); and `NS(=O)(=O)c1ccc(Nc2nc(Nc3ccccc3)nc(-n3nc(-c4ccccc4)cc3-c3ccccc3)n2)cc1`, with 64.6% (inactive).
The same measure, in the same setting: then `C#Cc1nc(C2=C(C)C(O)/C(=N/O)C2)cs1` (stereo unspecified), with 97.6% (inactive); and `Cc1ccc2c(n1)C(=O)C(Cl)=C(Nc1cccc(C(C)C)c1)C2=O`, with 43.1% (inactive); and `CN1CCc2c(sc3ncnc(N/N=C/c4ccc(Cl)c(Cl)c4)c23)C1`, with 78.5% (inactive).
Take `O=C(N/N=C/c1ccc(Br)s1)c1[nH]c2ccc(Br)cc2c1-c1ccccc1`: the growth was 23.6% (inactive).
The same measure, in the same setting: to `C#Cc1nc(C2=C(C)C(O)CC2)cs1` (stereo unspecified) belongs 104% (inactive).
On the same count and under the same terms, then `O=C(N/N=C/c1ccc[nH]1)c1[nH]c2ccc(Br)cc2c1-c1ccccc1`, with 29.5% (inactive); and `COc1ccc(/C=N/NC(=O)c2[nH]c3ccc(Br)cc3c2-c2ccccc2)s1`, with 29.9% (inactive).
On the same count and under the same terms, to `C/C(=N\NC(N)=O)c1c(O)sc(=O)[nH]c1=O` belongs 91.4% (inactive); to `C#Cc1nc(C2=C(C)C(=O)/C(=N/OC(C)=O)C2)cs1`, 90.7% (inactive).
`Cn1ccnc1C(=O)/C=C/c1ccc(NC(=O)Nc2ccccc2)cc1`: the growth is 5.48% (active).
Still for that read-out and setting: to `COc1cc(/C=C/C(=O)c2cc(OC)c(OC)c(OC)c2)ccc1OCc1ccccc1` belongs 88.9% (inactive); to `CC(O)C(NC(=O)C1CCCN1C(=O)CNC(=O)C1CC(=O)NCC(=O)NC(Cc2c[nH]c3ccccc23)C(=O)NC(Cc2ccc(O)cc2)C(=O)NCC(=O)NC(CO)C(=O)NC(CCC(N)=O)C(=O)NC(Cc2c[nH]c3ccccc23)C(=O)N1)C(=O)NCC(=O)NC(CCC(N)=O)C(=O)NC(CCCNC(=N)N)C(=O)NC(CC(=O)O)C(=O)O` (stereo unspecified), 102% (inactive).
On the same count and under the same terms, then `COc1cc(/C=C/C(=O)c2cc(OC)c(OC)c(OC)c2)ccc1OCc1ccc(F)cc1`, with 89.7% (inactive); and `O=C(N/N=C/c1ccc([N+](=O)[O-])s1)c1[nH]c2ccc(Br)cc2c1-c1ccccc1`, with 11.6% (inactive); and `N#Cc1c(-c2ccc(Cl)cc2)nc2c(-c3ccccc3)c(Nc3ccccc3)nn2c1N`, with 37.3% (inactive).
Regarding `O=C(Oc1ccc2ccc(=O)oc2c1)c1ccc(Cl)cc1`, the growth was 103% (inactive).
The same measure, in the same setting: to `C#Cc1nc(C2=C(C)C(OC(=O)CCC(=O)O)CC2)cs1` (stereo unspecified) belongs 92.5% (inactive); to `C#Cc1nc(C2=C(C)C(=N\O)/C(=N/O)C2)cs1`, 86.7% (inactive); to `O=C(N/N=C/c1ccco1)c1[nH]c2ccc(Br)cc2c1-c1ccccc1`, 31.6% (inactive).
As to `COC(=O)C(Cc1ccccc1)NS(=O)(=O)/N=C1\NC(=O)NC1=C(Cl)Cl` (stereo unspecified), the growth is 100% (inactive).
On the same count and under the same terms, then `N#Cc1ccc(/C=N/NC(=O)c2[nH]c3ccc(Br)cc3c2-c2ccccc2)s1`, with 23.3% (inactive); and `CCOc1ccc2nc(NC(=O)c3ccc(C(F)(F)F)cc3)sc2c1`, with 114% (inactive).

The test system of the next assay is NCI/ADR-RES ovarian. Described as above. Conditions: 10 µM unless noted.
Consider `Cn1ccnc1C(=O)/C=C/c1ccc(NC(=O)Nc2ccc(Cl)cc2)cc1`, for which the growth is 76.2% (inactive).
Same read-out and setting: to `C#Cc1nc(C2=C(C)/C(=N/OCc3ccccc3)CC2)cs1` belongs -3.32% (active).
The same measure, in the same setting: then `COc1ccc(-n2c(SCC(=O)Nc3ccc(-c4nc5ccccc5[nH]4)cc3)nc3ccccc3c2=O)cc1`, with 32.5% (inactive).
Same read-out and setting: to `COc1cc(OC)c(S(=O)(=O)NNC(=O)c2ccncc2)cc1C(=O)/C=C/c1ccc(C)cc1` belongs 107% (inactive); to `COC(=O)C(C)NS(=O)(=O)/N=C1\NC(=O)NC1=C(Cl)Cl` (stereo unspecified), 105% (inactive); to `COc1ccc(C(=O)/C=C/c2ccc(Oc3nc(NCCO)nc(N4CCOCC4)n3)c(OC)c2)cc1`, 82.9% (inactive).
As for `NS(=O)(=O)c1cccc(Nc2nc(SCC(=O)c3ccc(Br)cc3)nc3ccccc23)c1`, the growth is 82.8% (inactive).
For the molecule `O=C(N/N=C/c1ccc([N+](=O)[O-])o1)c1[nH]c2ccc(Br)cc2c1-c1ccccc1`, the growth is 18.7% (inactive).
For `O=C(N/N=C/c1cccs1)c1[nH]c2ccc(Br)cc2c1-c1ccccc1`, the growth is 17.8% (inactive).
The same measure, in the same setting: then `COc1cc2cc(Oc3ccc(NC(=O)c4cccc(C(F)(F)F)c4)cc3)c(C)nc2cc1OCCN1CCCCC1`, with 75.4% (inactive).
Consider `Cc1sc2c(c1C)c(=O)nc1c(-c3nc(-c4ccc(F)cc4)no3)n[nH]n12`, for which the growth was 109% (inactive).
Consider `N#Cc1nc(-c2ccccc2)oc1N1CC[C@@H](CO)C1`, for which the growth was 102% (inactive).
With `Cn1ccnc1C(=O)/C=C/c1ccc(NC(=O)Nc2ccc(F)cc2)cc1`, the growth was 43.8% (inactive).
Same read-out and setting: then `NS(=O)(=O)c1ccc(Nc2nc(Nc3ccccc3)nc(-n3nc(-c4ccccc4)cc3-c3ccccc3)n2)cc1`, with 45% (inactive).
Same read-out and setting: to `C#Cc1nc(C2=C(C)C(O)/C(=N/O)C2)cs1` (stereo unspecified) belongs 1% (active).
For `CN1CCc2c(sc3ncnc(N/N=C/c4ccc(Cl)c(Cl)c4)c23)C1`, the growth is 29.6% (inactive).
The same measure, in the same setting: to `O=C(CSc1nnc(-c2ccc3nc(-c4ccc(Cl)cc4)[nH]c3c2)o1)Nc1ccc(C(=O)/C=C/c2ccc(Cl)cc2)cc1` belongs 105% (inactive); to `O=C(N/N=C/c1ccc(Br)s1)c1[nH]c2ccc(Br)cc2c1-c1ccccc1`, 16.6% (inactive).
The same measure, in the same setting: then `C#Cc1nc(C2=C(C)C(O)CC2)cs1` (stereo unspecified), with 35.9% (inactive); and `O=C(N/N=C/c1ccc[nH]1)c1[nH]c2ccc(Br)cc2c1-c1ccccc1`, with 14.8% (inactive).
Same read-out and setting: to `COc1ccc(/C=N/NC(=O)c2[nH]c3ccc(Br)cc3c2-c2ccccc2)s1` belongs 15.8% (inactive); to `C/C(=N\NC(N)=O)c1c(O)sc(=O)[nH]c1=O`, 105% (inactive).
As for `C#Cc1nc(C2=C(C)C(=O)/C(=N/OC(C)=O)C2)cs1`, the growth is 1.61% (active).
With `Cn1ccnc1C(=O)/C=C/c1ccc(NC(=O)Nc2ccccc2)cc1`, the growth is 22.2% (inactive).
On the same count and under the same terms, then `COc1cc(/C=C/C(=O)c2cc(OC)c(OC)c(OC)c2)ccc1OCc1ccccc1`, with 14.4% (inactive); and `CC(O)C(NC(=O)C1CCCN1C(=O)CNC(=O)C1CC(=O)NCC(=O)NC(Cc2c[nH]c3ccccc23)C(=O)NC(Cc2ccc(O)cc2)C(=O)NCC(=O)NC(CO)C(=O)NC(CCC(N)=O)C(=O)NC(Cc2c[nH]c3ccccc23)C(=O)N1)C(=O)NCC(=O)NC(CCC(N)=O)C(=O)NC(CCCNC(=N)N)C(=O)NC(CC(=O)O)C(=O)O` (stereo unspecified), with 104% (inactive).
On the same count and under the same terms, to `COc1cc(/C=C/C(=O)c2cc(OC)c(OC)c(OC)c2)ccc1OCc1ccc(F)cc1` belongs 20% (inactive); to `O=C(N/N=C/c1ccc([N+](=O)[O-])s1)c1[nH]c2ccc(Br)cc2c1-c1ccccc1`, 17.3% (inactive).
Same read-out and setting: to `N#Cc1c(-c2ccc(Cl)cc2)nc2c(-c3ccccc3)c(Nc3ccccc3)nn2c1N` belongs 38.9% (inactive); to `O=C(Oc1ccc2ccc(=O)oc2c1)c1ccc(Cl)cc1`, 101% (inactive); to `C#Cc1nc(C2=C(C)C(OC(=O)CCC(=O)O)CC2)cs1` (stereo unspecified), 89.7% (inactive).
As for `C#Cc1nc(C2=C(C)C(=N\O)/C(=N/O)C2)cs1`, the growth is 38.5% (inactive).
Take `O=C(N/N=C/c1ccco1)c1[nH]c2ccc(Br)cc2c1-c1ccccc1`: the growth is 20.5% (inactive).
Consider `COC(=O)C(Cc1ccccc1)NS(=O)(=O)/N=C1\NC(=O)NC1=C(Cl)Cl` (stereo unspecified), for which the growth is 106% (inactive).
Same read-out and setting: then `N#Cc1ccc(/C=N/NC(=O)c2[nH]c3ccc(Br)cc3c2-c2ccccc2)s1`, with 9.75% (active).
